Bioassay records deposited in PubChem BioAssay by several laboratories.
An excerpt weighted towards active compounds, which were near 1.7% of everything screened.
CTSL1 counter: blocks F. hepatica cathepsin L1 in PFM18AAP counter-screen | inhibition, % at 5.96 µM | AID 1906 | 0.49% of 300,000 active | recombinant F. hepatica cathepsin L1, Z-Leu-Arg-MCA fluorescence;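 active = inhibition above the mean of all tested compounds plus 3 SD, set per screening campaign, cut at about 17% in these data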
m5-HT2A agonist: mouse HTR2A agonism via beta-arrestin recruitment | P35363 | AID 624169 | CHO-K1 mHTR2A beta-arrestin complementation, luminescence; percent of 30 µM serotonin response | 0.66% of 360,000 active | activation, % at 7.6 µM;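 active = activation above a run cutoff, the mean activation of all tested compounds plus 3 SD, cut at about 14% in these data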
LANA-H2B inh: blocks KSHV LANA binding to histone H2A/H2B; AID 2629; 0.6% of 320,000 active; inhibition, % (no concentration beside the values); Q9QR71; cell-free LANA-H2A/H2B peptide, fluorescence polarization; in the data active = inhibition mostly above about 10%, no sharp cut-off; inactive = mostly below about 6.7%
HDAC3 inh: human HDAC3 inhibition | inhibition, % at 8.3 µM | 0.15% of 320,000 active | recombinant HDAC3, fluorogenic peptide/trypsin coupled, fluorescence | O15379; in the data active = inhibition above about 26%, passing the limit was not always enough; inconclusive = no clear call, values can overlap the other calls
Numbers stand for hits; i = inactive; ? = inconclusive; nt = not tested or not shown.

SMILES | CTSL1 counter | m5-HT2A agonist | LANA-H2B inh | HDAC3 inh
Cc1ccc(C(C)C)c(OCC(=O)OCC(=O)NC2CCS(=O)(=O)C2)c1 (configuration not stated) | i | i | i | i
Cc1ccc(C(=O)OCC(=O)NC2CCCc3ccccc32)o1 (configuration not stated) | nt | i | i | i
Cc1onc(-c2c(F)cccc2Cl)c1C(=O)OCC(=O)c1c[nH]c2ccccc12 | i | i | 29 | i
CC(C(=O)Nc1ccccc1)N1CCN(C(=O)c2ccco2)CC1 (configuration not stated) | nt | i | 68.1 | i
COC(=O)c1ccc(CSc2nc3scc(-c4cccs4)c3c(=O)[nH]2)o1 | i | i | i | 42.2
O=C(CSc1ccc2nnc(-c3cccnc3)n2n1)Nc1ccc(F)cc1 | i | i | 31 | i
Cc1noc(C)c1COC(=O)c1cc(S(=O)(=O)N2CCOCC2)ccc1F | nt | i | 31 | i
COc1ccc(NC(=O)Nc2cccc3ccccc23)cc1S(N)(=O)=O | i | i | i | i
CCOC(=O)[C@H]1[C@H]2COc3ccc(Cl)cc3[C@@H]2N2C(=O)[C@@H](CO)NC(=O)[C@@]12C | nt | i | i | i
COC(=O)CSc1nnc(CCc2ccccc2)n1C | i | i | 11 | i
Cc1ccc(C(=O)OCC(=O)NC2CCCC2)cc1 | i | i | i | i
Cn1c(NCc2ccccc2O)nc2ccccc21 | i | i | i | i
CCn1c(COc2ccccc2C)nnc1SCC(=O)CC(=O)Nc1ccccc1 | 25 | i | i | i
O=C1C=C(N2CCN(c3ccccn3)CC2)C(=O)c2c(O)ccc(O)c21 | nt | i | nt | nt
COc1cc(C(=O)COC(=O)CNC(=O)C2CCCCC2)cc(OC)c1OC | 35.8 | i | i | i
COc1cc(/C=C/C(=O)O)cc(S(=O)(=O)Nc2ccc3[nH]c(=O)[nH]c3c2)c1OC | i | i | i | i
COC(=O)C1=C(C)N(c2ccc(OC)c(OC)c2)C(=O)C1 | 20 | i | i | i
O=C(C1CCN(S(=O)(=O)Cc2ccccc2)CC1)N1CCN(c2ncccn2)CC1 | i | i | i | i
COc1ccccc1N1CCN(C(=O)c2ccco2)CC1 | i | i | 16.5 | i
CCCCC/C=C\C/C=C\C/C=C\C/C=C\CCCC(=O)O | 22 | nt | i | i
CC(OC(=O)c1ccccc1O)C(=O)Nc1ccc(Cl)cn1 (configuration not stated) | i | i | i | i
CC(C)(C)OC(=O)NCCCCCc1nnc(SCc2ccccc2F)o1 | i | i | i | i
Nc1cccc(N2C(=O)c3cccc4c(N)ccc(c34)C2=O)c1 | i | i | 26 | nt
Nc1ccc(C(=O)O)c(O)c1 | i | i | i | i
O=C1CCC[C@@H]2C=C[C@H](c3ccc(Br)cc3)[C@H]3CCN1[C@@H]32 | nt | i | nt | nt
SMILES | CTSL1 counter | m5-HT2A agonist | LANA-H2B inh | HDAC3 inh
CCOc1ccc2noc3c2c1C(=O)c1ccccc1-3 | i | i | 44 | i
O=C(CCNC(=O)c1ccc(Br)cc1)NCc1cccnc1 | i | i | 22 | i
CC1(C(=O)NCC2CC2)Cc2c(-c3ccc4c(c3)OCO4)ccnc2O1 (configuration not stated) | nt | i | nt | nt
COC1CCN(C(=O)C2CCC(=O)N(C3CCCCCC3)C2)CC1 (configuration not stated) | i | i | i | i
N#Cc1c(F)cccc1NCCCn1ccnc1 | i | i | i | i
Cc1ccc(C(=O)CCC(=O)O)cc1 | i | nt | i | i
Cc1ccc(NC(=O)c2cc(-c3ccco3)on2)cc1C | 21 | i | i | i
CCN1CCN(C(c2ccccc2)c2nnnn2CCc2ccc(OC)c(OC)c2)CC1 (configuration not stated) | i | i | 15 | i
Cc1ccccc1NC(=O)CSc1n[nH]c(-c2ccco2)n1 | i | i | 15.8 | i
O=C(CCSCc1ccc(Cl)cc1)NCCc1ccccc1 | i | i | i | i
O=C(CCN1CCCCO1)N1CCCC(N2CCN(c3ccc(F)cc3)CC2)C1 (configuration not stated) | i | i | 13 | i
COc1ccc(C(=O)n2cc(C(=O)c3cc(C)ccc3O)cn2)cc1 | i | i | i | 37.2
Cc1ccc(N(CC(=O)NCc2ccccc2)C(=O)CCC(=O)Nc2ccccn2)cc1C | i | i | i | i
Cn1cc(CN2CCN(c3ccccc3)CC2)c2ccccc21 | i | i | 13 | i
Nc1nc(N2CCN(C(c3ccccc3)c3ccccc3)CC2)n[nH]1 | i | i | i | i
C=CCNC(=S)Nc1ccc(Br)cc1F | i | i | 13 | i
CN(c1ccc(C(=O)Nc2ccc3c(c2)OCO3)cc1)S(C)(=O)=O | 17.2 | i | i | i
